# A selection: hits, their analogues and other compounds. The true share with any hit is near 8.1%.
# Gal4-VP16 FLuc: counter-screen for ROR gamma inhibitors: Gal4-VP16 reporter. Drosophila S2 Gal4-VP16 UAS-luciferase, luminescence, 20 h. Potency, µM (series often up to 53.6 µM), for the others: at the highest dose activity, negative = inhibition, actives largely listed as inhibitors. 3.5% of 310,000 active;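 note: Gal4-VP16 expression switched on by copper sulfate through the metallothionein promoter; % is set by controls: 0 for no effect and ±100 for the full control effect; nearly all actives have a fitted effect of over 50% in size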
# Epigenetic derep: epigenetic control regulation, reporter derepression; murine LDR cells, GFP reporter derepression, 30 h; Potency, µM (highest dose often 53.9 µM), inactives show top-dose GFP activation, most hits filed as activators; 0.2% of 280,000 active; AID 1865; note: % of control where 0% means no effect; nearly all actives have a fitted effect of over 60% in size
#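 Murine LDR cells carrying a silenced, genomically integrated CMV-driven GFP reporter were exposed to compound for 30 hours at 37 C. After PBS washes, GFP-positive cells (20–120 um objects) were counted by laser-scanning microplate cytometry.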
# ClpP mod: qHTS Assay for Activators of ClpP; ATP-dependent Clp protease proteolytic subunit (Bacillus subtilis (strain 168)), P80244; purified B. subtilis ClpP, FRET peptide cleavage, 20 min; Potency, µM (top dose mostly 57.5 µM), for the others: at the top dose activity change, negative = active; 1.9% of 340,000 active; AID 651965, 2013; active = well fitted falling curve with a large enough effect; inconclusive = small, poorly fitted or top-dose-only effect; inactive = no such curve, though single readings can be large or run the other way; note: the source files actives as falling curves though it sought activators and does not explain the sign; nearly all actives have a fitted effect of over 65% in size
# Target sequence (P80244 whole entry, looked up): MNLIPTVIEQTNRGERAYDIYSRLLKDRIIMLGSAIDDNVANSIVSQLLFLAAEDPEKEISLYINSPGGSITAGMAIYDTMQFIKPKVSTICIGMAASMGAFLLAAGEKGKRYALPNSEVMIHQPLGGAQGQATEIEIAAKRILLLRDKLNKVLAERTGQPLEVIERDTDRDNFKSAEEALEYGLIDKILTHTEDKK
#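 FRET quenching reversal measured ClpP activation: 10 microg/mL B. subtilis ClpP at pH 8 with the FRET-FV decapeptide, read at 430 nm after 320 nm excitation. The 20-min minus 0-min signal was scaled between DMSO/no-enzyme wells and ADEP (5.8 microM final).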
# Sfp PPTase inh: Sfp phosphopantetheinyl transferase inhibition | Q9F4F7 | Biochemical Sfp PPTase activity, qHTS | Potency, µM, inactives show largest response in the series, negative = inhibition, most hits filed as inhibitors | 3.5% of 310,000 active;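 note: the enzyme is Sfp with the accession as filed and its product quenches rhodamine fluorescence; 0% = enzyme reaction without inhibitor and -100% = no enzyme wells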
#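 Reaction rates are the 30-min fluorescence difference (ex 525, em 598 nm) in wells containing 15 nM Sfp, 5 uM rhodamine-CoA and 12.5 uM BHQ-2-YbbR at pH 7.6 with 10 mM MgCl2.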
# PINK1 modulator: PINK1 expression modulation. PINK1 immunofluorescence, high-content cytometry, 24 h. Potency, µM (series often up to 76.6 µM), for the others: top-dose activation (PINK1 increase), hits mostly activators. 0.2% of 410,000 active; active = well fitted activation curve with a large enough effect; inconclusive = small, poorly fitted or top-dose-only effect; cell line not stated here; note: % of control where 0% means no effect; nearly all actives have a fitted effect of over 65% in size
#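 Stable cell line, 250 cells/well, 12 h attachment; compounds pinned at 5 concentrations, 24 h; CCCP control. Fixed with nuclear dye, primary antibodies 12 h at 10 degrees C, secondary plus cell stain; laser-scanning cytometer read.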
# RORgamma inh: blocks mouse ROR gamma transcriptional activity; P51450; Drosophila S2 Gal4-RORgamma UAS-luciferase reporter, 20 h; Potency, µM (series often up to 53.6 µM), without a hit: at the highest dose activity change, negative = inhibition, actives largely listed as inhibitors; 5.4% of 310,000 active; note: % is set by controls: 0 for no effect and ±100 for the full control effect; nearly all actives have a fitted effect of over 60% in size
# Target sequence (P51450 whole entry, looked up, the tested form may be a part): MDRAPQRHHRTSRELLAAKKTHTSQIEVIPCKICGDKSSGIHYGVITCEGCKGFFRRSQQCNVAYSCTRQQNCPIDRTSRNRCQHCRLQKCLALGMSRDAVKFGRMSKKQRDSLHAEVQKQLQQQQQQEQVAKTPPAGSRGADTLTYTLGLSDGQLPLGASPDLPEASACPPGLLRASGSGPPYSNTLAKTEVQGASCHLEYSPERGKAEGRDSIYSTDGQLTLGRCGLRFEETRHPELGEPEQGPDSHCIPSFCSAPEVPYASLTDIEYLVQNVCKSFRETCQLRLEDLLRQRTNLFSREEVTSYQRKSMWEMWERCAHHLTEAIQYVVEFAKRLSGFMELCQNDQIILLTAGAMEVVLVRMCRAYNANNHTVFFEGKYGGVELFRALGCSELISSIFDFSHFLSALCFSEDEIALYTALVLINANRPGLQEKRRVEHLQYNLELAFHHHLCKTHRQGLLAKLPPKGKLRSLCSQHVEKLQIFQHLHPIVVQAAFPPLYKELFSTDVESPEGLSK
#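 Read-out: Photinus luciferase luminescence; inhibitors lower reporter signal. Insect Schneider cells with Gal4-ROR gamma fusion under metallothionein promoter, UAS reporter; 700 uM final copper sulfate induction, 20 hr, ambient temperature.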
# * marks the source's active call; other numbers are inactive results; ? = inconclusive; . = no result given; [ ] = another dose, or the depositor's remark. Unless noted, calls come from the whole dose curve; as a rule, active = well fitted curve in the direction sought with a large enough effect; inconclusive = small, poorly fitted or top-dose-only effect, or another doubt; inactive = no such curve, though single readings can be large; an effect the other way counts as inactive or inconclusive. Potency is the fitted concentration of half-maximal effect.
SMILES,Gal4-VP16 FLuc,Epigenetic derep,ClpP mod,Sfp PPTase inh,PINK1 modulator,RORgamma inh
COc1cc(NC(=S)Nc2cccc(Cl)c2Cl)c(OC)cc1Cl,?,-1%,-2%,50µM*,0%,?
COCCCN=C1NN=C(c2cc(C)n(Cc3ccco3)c2C)CS1,?,0%,0%,?,9%,?
O=C(NNC(=S)NC1CCCCC1)c1cccc(S(=O)(=O)Nc2ccccc2Cl)c1,?,1%,0%,?,0%,4µM*
COC(=O)CN1C(=O)[C@H]2[C@@H](c3ccc(C)o3)N3C(=O)CN(Cc4ccccc4)C(=O)[C@@]3(C)[C@H]2C1=O,1%,.,-2%,45µM*,0%,2%
Cc1cccn2c(=O)c3cc(C(=O)NCc4ccco4)c(=N)n(C(C)C)c3nc12,-6%,-1%,14µM*,-1%,-1%,-8%
COc1ccc(S(=O)(=O)N(C)C)cc1NCC(=O)Nc1ccc(F)cc1F,-15%,-1%,1%,-6%,-1%,30%
S=C(Nc1ccccc1)c1nc2ccccc2s1,0.71µM*,0%,0%,15%,2%,1.1µM*
Cc1cc(C2=NNC(=NC3CC3)SC2)c(C)n1Cc1ccco1,-3%,1%,-3%,?,?,?
CS(=O)(=O)c1ccc(C(=O)Nc2nc(-c3ccco3)c(-c3ccco3)s2)cc1,.,.,-6%,.,9%,.
O=C(NCc1ccc(F)cc1)c1ccc2c(c1)N(Cc1c(F)cccc1Cl)C(=O)CS2,.,12%,-1%,.,2%,.
Cc1ccc(N2C(=O)CCSC23C(=O)N(Cc2ccccc2)c2ccccc23)cc1F (stereo not drawn),.,0%,-2%,.,4%,.
O=c1cc(CN(Cc2ccccc2)Cc2ccccc2)c2ccccc2o1,.,.,-7%,.,0%,.
CC1=C(C(=O)O)N2C(=O)C(NC(=O)c3c(F)cccc3F)C2SC1 (stereo not drawn),.,.,1%,.,4%,.
CCNc1nc(NC(C)CC)nc(ON=C(C)C)n1 (stereo not drawn),-20%,2%,1%,1%,1%,14µM*
CCCN(CCC)S(=O)(=O)c1ccc(C(=O)OCCN2C(=O)c3cccc4c(N5CCOCC5)ccc(c34)C2=O)cc1,7%,25µM*,22µM*,6%,5%,3%
COc1ccc(-c2nnc(NC(=O)c3ccc(F)cc3)o2)cc1,?,5%,1%,23%,1%,0.11µM*
CCn1ccnc1CN1CCc2c([nH]c3ccccc23)C1CC(C)C (stereo not drawn),7.9µM*,5%,-7%,-13%,1%,3.2µM*
CC1=CC(=Nc2c(C)n(C)n(-c3ccccc3)c2=O)C=C(C)C1=O,?,8%,1%,79µM*,2%,?
CN(C)CCNC(C(=O)Nc1cccc(S(=O)(=O)N2CCOCC2)c1)c1ccccc1 (stereo not drawn),.,.,0%,.,4%,.
CC(C)(C)OC(=O)N/N=C\c1ccc([N+](=O)[O-])s1,?,-2%,.,0%,0%,-19%
CCCCC(=O)NC(c1ccc(OC)cc1)c1ccc2cccnc2c1O (stereo not drawn),.,.,1%,.,0%,.
COc1ccc(-c2ccc(CCC(=O)O)n2-c2ccccc2O)cc1,0%,7%,-20%,79µM*,7%,1%
CC(=O)c1cc2c(=O)c3cc(C)ccc3oc2nc1C,2%,0%,-22%,12%,5%,21%
COc1cc(CNC2CCCc3ccccc32)cc(OC)c1OC (stereo not drawn),-18%,2%,-11%,50µM*,2%,9%
COc1cc(O)ccc1C1CC(=O)Nc2c1c(=O)nc(SCc1ccccc1C)n2C (stereo not drawn),.,-3%,-8%,.,-1%,.
SMILES,Gal4-VP16 FLuc,Epigenetic derep,ClpP mod,Sfp PPTase inh,PINK1 modulator,RORgamma inh
O=C(CSc1cccc2cccnc12)Nc1ccccc1F,?,.,.,?,-1%,?
Cc1oc(=O)c(NC(=O)c2ccccc2)cc1C(=O)c1ccccc1,13µM*,8%,-1%,16µM*,2%,?
CCN(c1ccccc1)S(=O)(=O)c1cc(C(=O)Nc2ccc(Br)cc2)ccc1F,13µM*,0%,?,19%,9%,17%
N#CC(=C(O)COC(=O)Cc1c[nH]c2ccccc12)c1nc2ccccc2[nH]1,.,.,.,.,1%,.
Cc1ccccc1C(=O)NC(=S)NCc1ccccc1,7.1µM*,.,.,10%,0%,6.3µM*
CC(C)C(=O)NC(=S)Nc1ccccc1N1CCN(C(=O)c2ccccc2)CC1,-8%,1%,1%,14%,6%,-21%
Cc1ccc(-c2nnc(-c3ccc(Br)cc3)o2)o1,?,-6%,32µM*,24%,4%[38.3 µM],-23%
Oc1cccc(/C=N/NC(=S)Nc2cccnc2)c1O,5.6µM*,0%,0%,?,3%,4.5µM*
Cc1oc(-c2ccccc2NC(=O)c2ccccc2)nc1CNC(=O)C1CC(=O)OC12CCCCC2 (stereo not drawn),.,.,.,.,1%,.
CN1CCCN(C2C3CC4CC(C3)CC2C4)CC1 (stereo not drawn),-28%,-1%,-1%,79µM*,-1%,-43%
CC1CN(CCOc2ccc(Cl)cc2Cl)CC(C)O1 (stereo not drawn),2%,-2%,1%,-16%,1%,-10%
CC(C)(C)c1cc(-c2n[nH]c(=S)n2-c2ccc(Cl)cc2)n[nH]1,-17%,-2%,-1%,?,0%,7.1µM*
Cc1cc(=S)c2cccc(C)c2[nH]1,6%,3%,.,35µM*,2%,-8%
COC(=O)c1ccc(C(=O)OC)c(NC(=O)c2ccc(-c3ccccc3)s2)c1,.,-10%,-22%,.,7%,.
Cc1cc2nc(-c3ccc(SCc4ccc(C#N)cc4)nc3)[nH]c2cc1C,5%,1%,?,5%,?,?
COc1ccc(NC(=O)c2ccccc2SC)c(OC)c1,0%,1%,.,11%,0%,0%
NS(=O)(=O)c1ccc(CCNC(=O)c2cccc3ccccc23)cc1,6%,.,.,18%,2%,-21%
COc1cc(/C=N/n2c(-c3cc(C)[nH]n3)n[nH]c2=S)cc(OC)c1O,-10%,0%,.,28µM*,-1%,-21%
O=C(NCc1ccccc1Cl)c1cc2c(s1)-c1ccccc1SC2,.,0%,25µM*,.,-1%,.
CCOc1ccc(NC(=O)CN(C)C(=O)CCc2nc3ccccc3c(=O)[nH]2)cc1OCC,.,.,-5%,.,1%,.
NC(=O)c1ccsc1NC(=O)COC(=O)Cc1c[nH]c2ccccc12,.,.,-4%,.,1%,.
Cc1ccc(-c2nc(SCC(=O)NCc3ccco3)c3c(=O)n(C)c(=O)n(C)c3n2)cc1,.,-1%,0%,.,1%,.
O=C(NCCCN1CCCC1=O)c1ccc2c(c1)NC(=O)C(N1CCOCC1)S2 (stereo not drawn),?,-1%,1%,71µM*,0%,-5%
COc1ccc(N2CCN(C(=O)Cn3nc(Cc4cccnc4)c4ccccc4c3=O)CC2)cc1,.,5%,-2%,.,-1%,.

# Screening data (PubChem)
